Hits are enriched below; roughly 4.8% of the tested compounds scored in any of these assays.
tim10-1 inh = growth inhibitors of tim10-1 mutant yeast, primary screen, luminescence, uHTS; inhibition, % at 20 µM; S. cerevisiae tim10-1 ts strain growth, BacTiter-Glo, 24 h; 330,000 tested, 2.2% active;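 active = inhibition of at least 40%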;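 also: mutant grown at 25 °C; 0% = DMSO wells with yeast and 100% = wells holding no yeast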
NALP1 inh = NALP1 inflammasome inhibitors in reconstituted yeast, colorimetric, S. cerevisiae, triplicate retest; S. cerevisiae NALP1/ASC/caspase-1 growth, X-gal OD620, 72 h; 280,000 tested, 0.61% active; inhibition, % at 10 µM; AID 2071, 2009; in the data active = inhibition mostly above about 24%, no sharp cut-off; inactive = mostly below about 32%
SKKanGAS inh = S. pyogenes SKKanGAS growth inhibitors in kanamycin, primary screen, streptokinase expression inhibitor project, SKKanGAS strain, BacTiter-Glo luminescence; 6 h; inhibition, % at 7.5 µM; 300,000 tested, 1.3% active; AID 1662, 2009;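 active = mean replicate score, as percent of positive control median, at least 50; inconclusive = mean below 50 but one replicate at or above 50; inactive = mean and every replicate below 50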;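 also: strain carries kanamycin resistance gene driven by streptokinase promoter and grows in 40 µg/ml kanamycin; loss of luminescence reflects streptokinase promoter inhibition or plain growth inhibition; 0% = median of DMSO wells and 100% = positive control at its reference dose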
TIM10 inh = growth inhibitors of isogenic TIM10 control yeast, primary screen, counter-screen for tim10-1 yeast inhibitor project, luminescence, uHTS. S. cerevisiae TIM10 strain growth, BacTiter-Glo luminescence, 24 h. inhibition, % at 10 µM. 330,000 tested, 1.4% active;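 active = inhibition of 40% or more at the single tested concentration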;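 also: wild-type TIM10 isogenic control strain grown at permissive 25 °C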
PfHsp90 set2 = growth inhibition of PfHsp90-expressing yeast, primary screen, antimalarial PfHsp90 inhibitor project, S. cerevisiae, BacTiter-Glo luminescence, single point, set 2; 310,000 tested, 0.32% active; AID 504621, 2011; inhibition, % at 9.4 µM; BacTiter-Glo ATP, 48 h; yeast lacking PDR1 and PDR3 efflux regulators;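 active = every replicate shows inhibition above about 80%, whatever the replicate mean, limit read from the data; inconclusive = mean inhibition reaches the set limit but some replicate falls short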;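 also: 0% = DMSO neutral controls and 100% = 20 µM radicicol positive controls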
tim23-1 inh = growth inhibitors of tim23-1 mutant yeast, primary screen, luminescence, uHTS | S. cerevisiae tim23-1 growth, BacTiter-Glo luminescence, 24 h | inhibition, % at 20 µM | 330,000 tested, 1.3% active | AID 463212, 2010;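 active = growth inhibition of the mutant yeast at or above 50%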;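 also: temperature-sensitive mutant grown at 25 °C; plate controls were DMSO-treated mutant yeast for no effect and medium wells lacking yeast for full effect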
The depositor's hits bear a star.

Results for CCCCn1c(O)c(N=NC(=O)c2ccncc2)c2cc(Br)ccc21 ?
tim10-1 inh: -3; NALP1 inh: 23; SKKanGAS inh: 83*; TIM10 inh: 8; PfHsp90 set2: 6; tim23-1 inh: 1

How did NC(=O)CN1CCOCCOCCN(CC(N)=O)CCOCC1 do in these assays?
tim10-1 inh: -3; NALP1 inh: 39*; SKKanGAS inh: -3; TIM10 inh: 7; PfHsp90 set2: -29; tim23-1 inh: 7

Results for CC(C)C[C@H](NC(=O)c1nc[nH]c1C(=O)N[C@@H](CC(C)C)C(=O)OC(C)(C)C)C(=O)OC(C)(C)C ?
tim10-1 inh: 10; SKKanGAS inh: 87*; TIM10 inh: 17; PfHsp90 set2: -5; tim23-1 inh: 19

What do the screens show for `COc1ccccc1C/C(N)=N/O`?
tim10-1 inh: 10; NALP1 inh: 9; SKKanGAS inh: -5; TIM10 inh: 13; PfHsp90 set2: 2; tim23-1 inh: -1

Results for COc1ccc(C(=O)CN2C3=NCCCN3c3ccccc32)cc1OC ?
tim10-1 inh: 3; NALP1 inh: 22; SKKanGAS inh: 9; TIM10 inh: 6; PfHsp90 set2: -6; tim23-1 inh: 6

Results for CCCNC(=O)C(=O)NCCC1=CCCCC1 ?
tim10-1 inh: -7; NALP1 inh: -7; SKKanGAS inh: 0; TIM10 inh: -7; tim23-1 inh: -2

What do the screens show for `CC1(C(=O)NC(=S)NNC(=O)c2ccncc2)CCCCC1`?
tim10-1 inh: 22; NALP1 inh: 2; SKKanGAS inh: 54*; TIM10 inh: 14; PfHsp90 set2: 22; tim23-1 inh: 12

Results for Oc1[nH]c2ccc(Br)cc2c1N=NC(=S)NCC1CCCO1 (stereo not drawn) ?
tim10-1 inh: 30; NALP1 inh: 14; SKKanGAS inh: 81*; TIM10 inh: 23; PfHsp90 set2: 4; tim23-1 inh: 21

What do the screens show for `CC(C)C[C@H](NC(=O)c1[nH]cnc1C(=O)N[C@H](C)c1ccccc1)C(=O)OC(C)(C)C`?
tim10-1 inh: 26; NALP1 inh: -2; SKKanGAS inh: 57*; TIM10 inh: 27; tim23-1 inh: 28

What do the screens show for `CC(C)Cn1c(N)c(C(=O)COC(=O)C2CC(=O)N(c3ccc4c(c3)OCCO4)C2)c(=O)n(C)c1=O` (stereo not drawn)?
tim10-1 inh: -12; SKKanGAS inh: -2; TIM10 inh: 4; PfHsp90 set2: -3; tim23-1 inh: -5

What do the screens show for `C=C1C(=O)C23CCC4C(C)(C(=O)OC)CCCC4(C)C2CCC1(O)C3` (stereo not drawn)?
PfHsp90 set2: 104*

How did CNC1=C(N(C(C)=O)c2ccc(Br)cc2)C(=O)c2ccccc2C1=O do in these assays?
NALP1 inh: 42; SKKanGAS inh: 57*; PfHsp90 set2: 8

What do the screens show for `Cc1nc2ccc(Br)cc2c(-c2ccccc2)c1C(=O)O`?
tim10-1 inh: -4; NALP1 inh: 16; SKKanGAS inh: 2; TIM10 inh: -1; PfHsp90 set2: -1; tim23-1 inh: 0

Results for COc1ccc(-n2c(=O)[nH]cc(C(=O)N3CCCc4ccccc43)c2=O)cc1 ?
tim10-1 inh: 1; NALP1 inh: 27*; SKKanGAS inh: -8; TIM10 inh: -13; tim23-1 inh: 1

What do the screens show for `COc1ccccc1C(CNC(=O)c1ccc(NS(=O)(=O)c2ccc(F)c(C)c2)cc1)N(C)C` (stereo not drawn)?
tim10-1 inh: 19; NALP1 inh: 3; SKKanGAS inh: 1; TIM10 inh: 6; PfHsp90 set2: 7; tim23-1 inh: 13

How did COc1ccc2c(c1)[C@H]1[C@H](CO2)[C@H](c2ccccc2)[C@]2(C)C(=O)Nc3ccc(Cl)cc3C(=O)N12 do in these assays?
PfHsp90 set2: 137*

Results for CCOC(=O)c1c(/N=C/C2=C(O)CCCC2=O)sc(C)c1C ?
tim10-1 inh: -2; NALP1 inh: 27; SKKanGAS inh: 3; TIM10 inh: -7; PfHsp90 set2: -13; tim23-1 inh: 22

Results for Fc1ccc(N2CCN(Cc3ccccn3)CC2)cc1 ?
tim10-1 inh: -1; NALP1 inh: 4; SKKanGAS inh: 11; TIM10 inh: 5; PfHsp90 set2: -32; tim23-1 inh: -7

Results for Oc1ccc(Cl)cc1Sc1cc(Cl)ccc1O ?
PfHsp90 set2: 102*

Results for CCOC(=O)c1c(CN(C)C)n(-c2ccccc2)c2cc(Br)c(OC)cc12 ?
tim10-1 inh: 28; NALP1 inh: 31; SKKanGAS inh: -4; TIM10 inh: 24; PfHsp90 set2: 24; tim23-1 inh: 31

What do the screens show for `Cc1ccc2nc(NC(=O)COC(=O)c3ccco3)sc2c1`?
tim10-1 inh: 7; NALP1 inh: 12; SKKanGAS inh: 8; TIM10 inh: 31; tim23-1 inh: 17

How did COc1ccc(C(=O)NNC(=S)NC(=O)C(C)(C)C)cc1 do in these assays?
tim10-1 inh: -13; NALP1 inh: 4; SKKanGAS inh: 68*; TIM10 inh: -20; PfHsp90 set2: -9; tim23-1 inh: -43

What do the screens show for `NC(=O)c1cc(C(=O)Cc2ccccc2)c[nH]1`?
tim10-1 inh: 1; NALP1 inh: 6; SKKanGAS inh: 92*; TIM10 inh: -9; PfHsp90 set2: -6; tim23-1 inh: 3

What do the screens show for `CC1(C)N=C(N)NC(Nc2ccccc2)=N1`?
tim10-1 inh: 6; NALP1 inh: -3; SKKanGAS inh: 64*; TIM10 inh: -1; PfHsp90 set2: -2; tim23-1 inh: 0

Results for O=C1CSC(c2ccc(Cl)cc2Cl)N1c1ccccn1 (stereo not drawn) ?
tim10-1 inh: 29; NALP1 inh: 30; SKKanGAS inh: -2; TIM10 inh: 7; PfHsp90 set2: -10; tim23-1 inh: 9

How did COc1ccc(-n2ncc3c2CC(C)(C)CC3NC(=O)c2ocnc2C)cc1 (stereo not drawn) do in these assays?
tim10-1 inh: 11; NALP1 inh: -4; SKKanGAS inh: -3; TIM10 inh: -5; PfHsp90 set2: -5; tim23-1 inh: 5

What do the screens show for `CCC(=O)NC(=S)Nc1cccc(NC(=O)c2ccccc2C)c1`?
tim10-1 inh: 39; NALP1 inh: -6; SKKanGAS inh: -1; TIM10 inh: 9; PfHsp90 set2: 4; tim23-1 inh: 36

What do the screens show for `Cc1nn(-c2ccccc2)c(Cl)c1/C=C1\SC(=S)N(CCCCCC(=O)O)C1=O`?
tim10-1 inh: 14; NALP1 inh: -1; SKKanGAS inh: 80*; TIM10 inh: -8; PfHsp90 set2: -3; tim23-1 inh: 34

Assay outcomes as filed in PubChem BioAssay.
